Screening data (PubChem)
Most compounds without a hit are left out; they make up all but 3.6% or so of the library.
mHTT-CaM PPI inh = disrupts binding of mutant huntingtin to calmodulin | hit rate 3.6% among 190,000 | P42858 | inhibition, % at 15 µM | AID 1671202 | AlphaScreen His-mHTT/GST-CaM binding, luminescence;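 further: 0% = both proteins with DMSO and 100% = one protein alone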
Pf apPOL block = Pf-apPOL DNA polymerase inhibition; Recombinant Pf-apPOL, molecular beacon fluorescence, 1.5 h; inhibition, % at 10 µM; hit rate 0.25% among 210,000; AID 1794808
* = called active by the depositor; nt = no result given. No stated cut-off is given here; in the data, active means inhibition above about 50%; inactive means the rest.

SMILES	mHTT-CaM PPI inh	Pf apPOL block
O=C(C1CCN(c2ccc3ccccc3c2)C1=O)N1CCN(Cc2ccccc2)CC1 (stereo unspecified)	54*	-1
O=C(Nc1cccc(-c2ccc(N3CCOCC3)nn2)c1)c1cc(-c2ccco2)on1	55*	42
CC1CCC2(CC1)N=C(c1ccccc1)C(=O)N2CC(=O)Nc1ccc(F)c(F)c1 (stereo unspecified)	76*	-7
O=C1C=CC(=O)N1c1ccc(Oc2cccc(Oc3ccc(N4C(=O)C=CC4=O)cc3)c2)cc1	91*	-6
NNc1nc(-c2ccccc2)cs1	58*	-8
CC(C)C(=O)N1CCc2c(c(C(=O)NCc3ccccc3)nn2C)C1	0	-6
COc1cc(C(=O)Nc2cccc(NC(=O)c3cc(F)c(F)cc3Cl)c2)cc(OC)c1OC	31	-8
Cn1nc(C(=O)NCc2ccc3c(c2)OCO3)c2c1CCN(C(=O)C1CCCCC1)C2	72*	-12
O=C(Nc1ccc2c(N3CCOCC3)ncnc2c1)C1CCC1	0	-9
COc1ccc(OC)c(NC(=O)c2cc(C)n(CCN(C)C)c2C)c1	23	-1
COc1cc(/C=C2/C(=O)N(c3ccc(Cl)c(Cl)c3)N=C2C)ccc1OCC(=O)O	51*	-7
O=Cc1cc(Br)c(Sc2ccc(Cl)cc2)o1	61*	-6
COc1ccc(/C=C2/SC(c3ccccc3)=NC2=O)cc1	44	-4
NS(=O)(=O)c1cccc(NS(=O)(=O)c2ccccc2)c1	nt	18
Cc1ccnc(NC(c2ccncc2)c2ccc3cccnc3c2O)c1 (stereo unspecified)	100*	5
CC1CCN(C(=O)C2=CN(c3cccc(Cl)c3)c3ccccc3S2(=O)=O)CC1	11	2
CCCCSc1nnc2c(n1)OC(c1ccncc1)Nc1ccccc1-2 (stereo unspecified)	8	4
Cc1cccnc1Nc1nc(-c2ccc(O)cc2O)cs1	100*	-14
COC(=O)CSCC1=CS(=O)(=O)c2ccc(Cl)cc21	nt	-14
CCN1C(=O)C2(SCCN2C(=O)C2CCCC2)c2cc(F)ccc21 (stereo unspecified)	55*	1
COc1ccc(-c2nc(C)cc(C)c2CNC(=O)c2cccc(F)c2)cc1	-8	-4
CC(=O)c1cc(C#N)c(SCC(=O)c2ccc(Cl)cc2)nc1C	-6	4
COc1ccc(Br)cc1C1NC(C(=O)O)CS1 (stereo unspecified)	16	-8
CC(=O)c1ccc(S(=O)(=O)NCCC2CCN(C(=O)c3ccc(C)cc3)CC2)cc1	57*	3
Cc1cc(N2C(=O)c3ccc(C(=O)N4CC=C(c5ccccc5)CC4)cc3C2=O)no1	51*	-3
SMILES	mHTT-CaM PPI inh	Pf apPOL block
COc1ccc(C=C2Oc3cc(OCC(=O)c4ccc(OC)cc4)ccc3C2=O)cc1	-1	-3
COc1ccc(C(C)NC(=O)c2cn3c(n2)CCCC3)cc1 (stereo unspecified)	3	-3
CCCN(CCO)Cc1ccc(F)cc1F	-2	-4
Cc1cccc(CN2CCc3nc(N4CCC(C)CC4)ncc3C2)c1	13	-1
Cc1ccc(C2C=C(c3ccc(I)cc3)Nc3ncnn32)cc1 (stereo unspecified)	1	6
CCOC(=O)CC[C@@H]1CC[C@]2(CCCN(S(=O)(=O)c3ccccc3)C2)O1	-4	-4
Nc1ccc(C23CC4CC(C2)CC(c2ccc(N)cc2)(C4)C3)cc1	84*	-8
O=C(c1cccs1)N1N=C(c2cccs2)CC1c1cc([N+](=O)[O-])ccc1O (stereo unspecified)	48	2
CC1CCN(C(=O)CSc2nnc3ccc(-c4ccncc4)nn23)CC1	-7	-1
Cc1c(Cl)c([N+](=O)[O-])nn1CCCC(=O)N1CCCc2ccccc21	5	4
O=C(Sc1ccc(Cl)cc1Cl)c1cccnc1SCCS(=O)(=O)c1ccccc1	nt	-1
COC(=O)c1ccc(C(=O)Nc2nnc(-c3ccn(C(C)C)n3)o2)cc1	65*	-3
CCCCOc1ccc(/C=c2\sc3nc(-c4cccs4)nn3c2=O)cc1	22	-3
COc1ccc(NCc2nnc3n2CCCCC3)cc1	3	-6
Oc1c(CN2CCCCC2)cc(Cl)c2cccnc12	100*	-7
Fc1ccc(Nc2nc(-c3ccccc3)cs2)cc1	30	1
O=C(NCc1c(F)cccc1F)C(=O)Nc1ccon1	-5	2
COc1ccc(-c2c(O)c3ccc(O)cc3oc2=O)cc1	0	1
CSc1ccccc1C(=O)NCC(O)c1cccc2ccccc12 (stereo unspecified)	-14	0
COc1ccccc1C1CC(c2cc(Cl)ccc2O)=NN1 (stereo unspecified)	47	-7
O=S(=O)(NC1CCCCC1)c1ccc2[nH]c3c(c2c1)CCCCC3	95*	-3
CCC(C(=O)N1CCc2cn(CCOC)c3cccc(c23)C1)c1ccccc1 (stereo unspecified)	63*	-3
O=C(NCCCc1ccccc1)C1(n2cccc2)CCCCC1	51*	-6
CC(=O)c1ccc(NC2=C(N3CCCC3)C(=O)c3ccccc3C2=O)cc1	86*	-6
CCn1c(=O)c(N2CCCC(C(=O)NCCCN3CCCCCC3)C2)nc2ccccc21 (stereo unspecified)	94*	-4
SMILES	mHTT-CaM PPI inh	Pf apPOL block
Cc1ccc(CNC(=O)N2CCC3(CC2)Nc2ccccc2-n2cccc23)cc1	77*	-3
COC(=O)c1sccc1Oc1ccc(C(F)(F)F)cc1NC(=O)c1ccco1	nt	2
Cc1cccc(NCN2C(=O)S/C(=C\c3ccccc3F)C2=O)c1	54*	-4
NS(=O)(=O)C#Cc1ccccc1	-9	-3
O=[N+]([O-])c1cccc2c1NC(c1ccccc1Br)C1CC=CC21 (stereo unspecified)	63*	-1
CCOc1cccc2c1OC(c1cc(OC)ccc1OC)N1N=C(c3ccco3)CC21 (stereo unspecified)	8	-20
CCOC(=O)Oc1ccc2c(=O)c(Oc3ccccc3Cl)coc2c1	28	-3
O=C(NCc1ccccc1)c1n[nH]c2c1CN(C(=O)Cc1ccccc1F)CC2	5	-5
COc1ccc(O)c(C(=O)CC(=O)c2cccc(C)c2)c1	59*	-1
Cn1nc(-c2nc(-c3ccccc3F)no2)c2c1CCN(C(=O)c1ccccc1Cl)C2	1	0
Cc1ccc(NCN2C(=O)c3ccc([N+](=O)[O-])cc3C2=O)nc1	-3	-1
CCc1ccc(N2CCN(C(=O)C3CCCC3)C(C)C2=O)cc1 (stereo unspecified)	0	-8
Cc1cccnc1NS(=O)(=O)c1ccc2[nH]c3c(c2c1)CCCC3	12	-6
c1nc(N2CCNCC2)c2sc3nc(N4CCOCC4)c4c(c3c2n1)CCCC4	14	-10
